Data published in PubChem BioAssay (NCATS).
Where “and” joins values, the source holds several entries; their conditions need not be identical. Equal entries are not always repeated. Inconclusive results are not listed. Where a call stands in place of a potency, no number is given. Unmarked numbers belong to inactive results. Calls of active or inactive are those of the source. The call rests on the fitted dose curve; in most records, active means well fitted curve in the direction sought with a large enough effect; inconclusive means small, poorly fitted or top-dose-only effect, or another doubt; inactive means no such curve, though single readings can be large; an effect the other way counts as inactive or inconclusive.

How the values were obtained:
[1] = target: Cytochrome P450 3A7 (Homo sapiens) (UniProt P24462); experiment: Cytochrome P450 family 3 subfamily A member 7 (CYP3A7) small molecule antagonists: luciferase biochemical qHTS assay (AID 1963596); further: nearly all actives have a fitted effect of over 40% in size
Cytochrome P450 3A7 (Homo sapiens), sequence (P24462 whole entry, looked up): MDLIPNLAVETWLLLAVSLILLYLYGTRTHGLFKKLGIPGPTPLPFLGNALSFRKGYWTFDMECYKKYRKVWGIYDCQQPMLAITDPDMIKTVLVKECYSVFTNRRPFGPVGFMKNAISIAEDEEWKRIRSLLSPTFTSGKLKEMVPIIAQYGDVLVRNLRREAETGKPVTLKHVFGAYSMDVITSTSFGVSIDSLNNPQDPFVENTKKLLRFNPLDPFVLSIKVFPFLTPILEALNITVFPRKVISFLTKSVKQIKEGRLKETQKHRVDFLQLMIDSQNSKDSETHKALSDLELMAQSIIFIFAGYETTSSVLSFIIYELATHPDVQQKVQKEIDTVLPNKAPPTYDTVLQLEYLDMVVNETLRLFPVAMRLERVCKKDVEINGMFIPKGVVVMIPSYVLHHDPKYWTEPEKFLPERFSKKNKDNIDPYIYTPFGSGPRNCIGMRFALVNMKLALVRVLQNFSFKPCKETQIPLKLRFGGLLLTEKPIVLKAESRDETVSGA
In short: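 Luminescence read-out (relative luminescence units) after 20 min with detection reagent, which stops the reaction. Enzyme, proluciferin substrate and compound preincubated 10 min, RT; NADPH regeneration system then started 1 h reaction. Ketoconazole as positive control.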

[2] = Viability qHTS for spleen associated tyrosine kinase inhibitor (SYKi) naive MV4-11 cells (AID 1963823); further: nearly all actives have a fitted effect of over 40% in size; further: potency means the concentration at half of the fitted maximal effect
In short: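 Luminescence from CellTiter-Glo, developed 10 min at room temperature, gave viability of MV4-11 cells never exposed to SYK inhibitor. Cells (500/well) had been incubated with compounds for 72 hr under standard culture conditions.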

[3] = Viability qHTS for spleen associated tyrosine kinase inhibitor (SYKi) drug resistant MV4-11 cells (AID 1963824); further: nearly all actives have a fitted effect of over 35% in size; further: potency means the concentration at half of the fitted maximal effect
In short: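 SYK-inhibitor-resistant MV4-11 AML cells were seeded at 500 per well onto compound and cultured 72 hours (37 °C, 5% CO2). CellTiter-Glo was then added, and after 10 min at room temperature, luminescence gave viability.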

[4] = Cellular viability qHTS for adrenocortical cancer (ACC) cell line SW-13 (AID 1963989); conditions: SW-13 ACC cells viability, CellTiter-Glo, 48 h; activity (max response): hits give low values; further: nearly all actives have a fitted effect of over 65% in size; further: potency means the concentration at half of the fitted maximal effect;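 on activity (max response): cells grown in serum-free medium with ITS supplement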
In short: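 Viability was read as CellTiter-Glo luminescence after 48 h compound treatment (up to 46 uM final) of SW-13 cells grown serum-free; titration curves were fit with a four-parameter logistic model to give IC50 and efficacy.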

[5] = Cellular viability qHTS for adrenocortical cancer (ACC) cell line NCI-H295R (AID 1963990); further: nearly all actives have a fitted effect of over 60% in size; further: potency means the concentration at half of the fitted maximal effect
In short: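 CellTiter-Glo ATP luminescence, read 48 h after compound addition, measured viability of NCI-H295R adrenocortical cells grown serum-free with ITS. Final concentrations spanned up to 46 uM. Data normalized to DMSO and doxorubicin, fitted for IC50 and maximal response.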

| Structure (SMILES) | Potency [1] | Potency [2] | Potency [3] | activity (max response) [4] | Potency [5] | Potency [4] | activity change, negative = inhibition [1] | viability (% of control) [2] | viability, % of control [3] | activity change, negative = viability loss [5] |
| --- | --- | --- | --- | --- | --- | --- | --- | --- | --- | --- |
| Cc1ccc(-c2ccccc2C#N)cc1 | inactive | inactive | inactive | 12.9% | inactive | – | – | – | – | – |
| CC(=O)Oc1c(C)c(C)c2c(c1C)CC[C@@](C)(CCC[C@H](C)CCC[C@H](C)CCCC(C)C)O2 | inactive | inactive | inactive | 2.68% | inactive | – | – | – | – | – |
| CNC(=O)c1c(I)c(NC(C)=O)c(I)c(C(=O)O)c1I | inactive | inactive | inactive | 10% | inactive | – | – | – | – | – |
| CCN(CC)CCNC(=O)COc1ccc(Cl)cc1 | inactive | inactive | inactive | 6.48% | inactive | – | – | – | – | – |
| CCN1CCN(C(=O)N[C@@H](C(=O)N[C@@H]2C(=O)N3C(C(=O)O)=C(CSc4nnnn4C)CS[C@H]23)c2ccc(O)cc2)C(=O)C1=O | inactive | inactive | inactive | 5.63% and -4.45% | inactive | – | – | – | – | – |
| C/C=C1\[C@H]2C=C(C)C[C@]1(N)c1ccc(=O)[nH]c1C2 | inactive | inactive | inactive | 12.5% | inactive | – | – | – | – | – |
| COc1ccc(C(=O)N2CCN(CC(=O)N3CCOCC3)CC2)cc1 | inactive | inactive | inactive | 8.16% | inactive | – | – | – | – | – |
| O=C(OOC(=O)c1ccccc1)c1ccccc1 | inactive | inactive | inactive | 0.27% | inactive | – | – | – | – | – |
| Cc1c(F)c(N2CCNC(C)C2)cc2c1c(=O)c(C(=O)O)cn2C1CC1 (stereo not given) | inactive | inactive | inactive | -0.964% | inactive | – | – | – | – | – |
| Cc1ccc(-c2ccc3ncc4c(c3n2)n(C2CCN(C(=O)[C@H](C)O)CC2)c(=O)n4C)cn1 | inactive | 65.1 nM (active) | 58 nM (active) | – | 0.141 µM (active) | 0.794 µM (active) | – | – | – | – |
| O=c1[nH]c(=O)c2ccccc2o1 | inactive | inactive | inactive | 6.04% | inactive | – | – | – | – | – |
| CN1CCN(CC(=O)N2c3ccccc3C(=O)Nc3cccnc32)CC1 | – | – | – | -3% | – | – | 12.3% [at 4.83 µM] | 98.6% [at 4.97 µM] | 96.6% [at 4.97 µM] | -2.51% [at 3.81 µM] |
| COC(=O)/C=C\C(=O)OC | inactive | inactive | inactive | 9.62% | inactive | – | – | – | – | – |
| CN1CCN(C2CCN(C(=O)Nc3cc(Oc4ccc(NC(=O)C5(C(=O)Nc6ccc(F)cc6)CC5)c(F)c4)ccn3)CC2)CC1 | inactive | 65.1 nM (active) and 93.4 nM (active) | 116 nM (active) and 132 nM (active) | – | 25.1 µM (active) | 28.2 µM (active) | – | – | – | – |
| CCOc1ccc(NC(=O)CC(C)O)cc1 (stereo not given) | inactive | inactive | inactive | -9.31% | inactive | – | – | – | – | – |
| C[C@@H](O)[C@H]1C(=O)N2C(C(=O)O)=C(S[C@@H]3CN[C@H](C(=O)N(C)C)C3)[C@H](C)[C@H]12 | inactive | inactive | inactive | 7.3% and 9.96% | inactive | – | – | – | – | – |
| COC(=O)c1ccccc1C(=O)c1ccc(OCCN2CCCCC2)cc1 | inactive | inactive | inactive | -0.425% | inactive | – | – | – | – | – |
| CC(C)Cn1cnc2c1c(=O)n(C)c(=O)n2C | inactive | inactive | inactive | -11.6% | inactive | – | – | – | – | – |
| CC(=O)N[C@@H](Cc1ccc(O)cc1)C(=O)O | inactive | inactive | inactive | -8.88% | inactive | – | – | – | – | – |
| Nc1nc2c(ncn2CCC(CO)CO)c(=O)[nH]1 | inactive | inactive | inactive | -4.77% | inactive | – | – | – | – | – |
| C[C@H]1CN(C[C@H](Cc2ccccc2)C(=O)NCC(=O)O)CC[C@@]1(C)c1cccc(O)c1 | inactive | inactive | inactive | 8.76% | inactive | – | – | – | – | – |
| CCn1c(=O)c(-c2ccc(Cl)cc2Cl)cc2cnc(Nc3ccc(N4CCNCC4)c(F)c3)nc21 | inactive | 82 nM (active) and 118 nM (active) | 231 nM (active) and 186 nM (active) | -23.5% | inactive | – | – | – | – | – |
| COc1ccccc1N1CCN(CC(O)COc2cc(OC)c(OC)c(OC)c2)CC1 (stereo not given) | inactive | inactive | inactive | 13.2% | inactive | – | – | – | – | – |
| Nc1ccc(/C=C/c2ccc(N)cc2S(=O)(=O)O)c(S(=O)(=O)O)c1 | – | – | – | 11.4% | – | – | 6.59% [at 0.91 µM] | 106% [at 0.588 µM] | 94.1% [at 0.588 µM] | -9.73% [at 0.587 µM] |
| O=C1CC[C@@H](C(=O)O)N1 | inactive | 1.5 nM (active) | inactive | -6.66% | inactive | – | – | – | – | – |
| O=S(=O)(O)c1ccc(O)cc1 | inactive | inactive | inactive | 11.9% | inactive | – | – | – | – | – |
| CC(=O)NCCCCCC(=O)O | inactive | inactive | inactive | -2.94% | inactive | – | – | – | – | – |
| CCCNC(C)C(=O)Nc1ccccc1C (stereo not given) | inactive | inactive | inactive | 8.91% | inactive | – | – | – | – | – |
| O=C1NS(=O)(=O)c2ccccc21 | inactive | inactive | inactive | 0.607% | inactive | – | – | – | – | – |
